In the library only some 22% were active in any assay of this set; here they are far more common.
CHX counter – affects cycloheximide protein synthesis inhibition readout, counter-screen; 300,000 tested, 12% active; max response, %; cell reporter, cycloheximide protein synthesis inhibition counterscreen; in the data active = max response mostly above about 13%, no sharp cut-off; inactive = mostly below about 14%; note: read at 38.3 µM for the half of the compounds with a filed dose; 0% is about no effect
Shiga toxin inh – inhibitors of Shiga toxin in Vero cells; Vero cells, Shiga toxin protein synthesis inhibition reporter; inhibition, % at 38.7 µM; 290,000 tested, 9.2% active; in the data active = inhibition mostly above about 28%, no sharp cut-off; inactive = mostly below about 43%; note: 0% is about no effect
Pf growth 96h – P. falciparum growth inhibition at 96 hour, primary screen for plastid delayed-death inhibitors; Potency, µM (highest dose often 28.7 µM), for inactives: top-dose activity change, negative = inhibition, actives largely listed as inhibitors; P. falciparum luciferase reporter growth, 96 h; 320,000 tested, 6.9% active; note: potency is the fitted concentration of half-maximal effect; % is set by controls: 0 for no effect and ±100 for the full control effect
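Readout is luminescence from an integrated firefly luciferase in P. falciparum. Red cells, 2% hematocrit and 0.05% parasitemia final, were cultured with compound through two parasite generations (96 hours) at 37 C, 5% CO2.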
Pf growth 48h – P. falciparum growth inhibition at 48 hours (one generation) | P. falciparum luciferase growth in erythrocytes, 48 h | Potency, µM (titrated, usually from 28.7 µM), for the others: at the highest dose activity change, negative = inhibition, usual class: inhibitors | 310,000 tested, 5.9% active; note: potency is the fitted concentration of half-maximal effect; % is set by controls: 0 for no effect and ±100 for the full control effect
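Parasite viability was followed by luminescence of a genomically integrated firefly luciferase. Cultures held 0.1% parasitemia at 2% hematocrit (final), incubated under 5% CO2 at 37 C.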
LmPK inhibitor – LmPK (Leishmania mexicana) enzyme inhibition | Q27686 | purified LmPK, Kinase-Glo ATP luminescence, 1 h | Potency, µM (titrated, usually from 57.5 µM), inactives show at the top dose activity change, negative = inhibition, usual class: inhibitors | 290,000 tested, 0.37% active | AID 1721; note: potency is the fitted concentration of half-maximal effect; % is set by controls: 0 for no effect and ±100 for the full control effect
Target sequence (Q27686 whole entry, looked up): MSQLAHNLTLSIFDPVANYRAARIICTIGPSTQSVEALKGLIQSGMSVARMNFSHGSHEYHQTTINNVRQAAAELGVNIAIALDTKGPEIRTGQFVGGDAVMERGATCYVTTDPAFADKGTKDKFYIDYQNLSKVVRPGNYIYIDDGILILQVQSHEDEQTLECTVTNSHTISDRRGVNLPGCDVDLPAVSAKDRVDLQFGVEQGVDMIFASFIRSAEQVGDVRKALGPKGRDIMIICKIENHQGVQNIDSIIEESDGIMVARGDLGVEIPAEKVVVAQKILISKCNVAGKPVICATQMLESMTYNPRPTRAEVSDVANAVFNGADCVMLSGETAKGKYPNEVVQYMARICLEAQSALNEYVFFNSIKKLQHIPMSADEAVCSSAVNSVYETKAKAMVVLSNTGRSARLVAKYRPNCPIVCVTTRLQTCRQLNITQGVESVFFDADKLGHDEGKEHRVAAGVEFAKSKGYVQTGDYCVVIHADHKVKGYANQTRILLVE
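0.1 nM LmPK, 0.5 mM PEP, 0.1 mM ADP; 50 mM imidazole pH 7.2, 7 mM MgCl2, 50 mM KCl; 1 h RT. Kinase-Glo luminescence readout, normalized to no-enzyme (full inhibition) and uninhibited wells.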
* hit, by the source's call; i = inactive; u = inconclusive; x = no result shown; ! = a repeat was not active; [ ] = another dose, or the depositor's remark. Unless noted, calls come from the whole dose curve; as a rule, active = well fitted inhibition curve with a large enough effect; inconclusive = small, poorly fitted or top-dose-only effect, or another doubt; inactive = no such curve, though single readings can be large or run the other way.

SMILES	CHX counter	Shiga toxin inh	Pf growth 96h	Pf growth 48h	LmPK inhibitor
CCOc1cc2[nH]c(=S)n(CCC(=O)N3CCc4ccccc4C3)c(=O)c2cc1OCC	-3	-7	9.3µM*	u	4%
NC1=NC(=O)C2(COC(c3cccnc3)OC2)S1 (stereo not drawn)	2	-10	u	-1%	9%
COc1ccc(C(=O)NCN2CCN(c3ccccc3)CC2)cc1OC	x	x	u	-13%	x
O=S(=O)(NCc1ccccc1F)c1cccc(S(=O)(=O)N2CCOCC2)c1	-1	3	63%	8.3µM*	-4%
Cc1nc(/C=C/c2ccccc2)[nH]c(=O)c1-c1ccccc1	33*	94*	241%	184%	1%
O=C(COC(=O)c1ccc(F)cc1F)NC(=O)Nc1ccc2c(c1)OCCO2	x	x	78%	45%	x
COc1ccc(C(=O)Nc2ccc(N3CCN(C(=O)c4ccccc4C)CC3)cc2)cc1	-2	-4	u	u	-2%
c1ccc2oc(C3=NNC(=NC4CC4)SC3)cc2c1	41*	67	u	-64%	u
O=C(NCc1cccnc1)c1c[nH]c2cc3c(cc2c1=O)OCCO3	35*	145*	u	u	1%
Cc1ccccc1NC(=O)Cc1nc(COC(=O)c2ccc([N+](=O)[O-])cc2)cs1	x	x	26%	18%	x
COc1ccccc1N1C(C)=CC(=C(C#N)c2nc3ccccc3s2)C=C1C	22*	42	u	9.3µM*	0%
COc1ccc(-c2[nH]ncc2CN2CCC(O)(c3ccc(Cl)cc3)CC2)cc1	-2	-3	12µM*	u	4%
c1ccc(Nc2nc(-c3ccccc3)nc3ccccc23)cc1	-3	x	329%	9%	10%
O=C(CCCSc1nc2ccccc2s1)NCc1ccco1	16*	81	u	x	7%
CC(Sc1ccccc1)C(=O)NN=C1CCN(C)CC1 (stereo not drawn)	0	-8	2%	21%	4%
CC1(C)Cc2cccc(Oc3cc(NN4CCCCC4)c([N+](=O)[O-])cc3[N+](=O)[O-])c2O1	-2	-8	1.5µM*	u	-6%
CC(C)(C)C(=O)/C=C/Nc1ccccc1O	8	32	x	u	1%
Cc1[nH]c(=O)[nH]c(=O)c1S(=O)(=O)N1CCC(C(=O)N2CCN(c3cccc(C(F)(F)F)c3)CC2)CC1	-6	11	18%	10µM*	-3%
C=CCOc1cccc(C(=O)N2CCCC(CCC(=O)NCc3ccccc3F)C2)c1 (stereo not drawn)	29*	73	21%	-11%	-3%
Cc1cccc(C(=O)NC2CCCCCCC2)c1	45*	78*	146%	x	2%
N/C(Cc1ccc(Cl)cc1Cl)=N\OC(=O)Cc1ccccc1	20*	22	-19%	9%	1%
CC(OC(=O)/C=C/c1ccc(Br)cc1)C(=O)N1CCOCC1 (stereo not drawn)	x	x	0%	0%	x
COCC(=O)N/N=C(\C)CC(=O)NCc1ccco1	0	10	u	-13%	-2%
COc1ccc(C(=O)Nc2ccc(CN3CCOCC3)cc2)cc1Br	10	7	6%	9%	2%
CC1CCCCC12NC(=O)N(CC(=O)c1ccc(Cl)s1)C2=O (stereo not drawn)	-4	1	-8%	-9%	0%
SMILES	CHX counter	Shiga toxin inh	Pf growth 96h	Pf growth 48h	LmPK inhibitor
Cc1ccc(CNS(=O)(=O)c2ccc(CN3C(=O)c4cccnc4C3=O)s2)o1	1	-8	4%	10%	-1%
Cc1ccc(Cn2c(SCC(=O)NCc3ccco3)nc3ccsc3c2=O)cc1	27*	42	u	13µM*	6%
Cc1c(Cl)ccc2c(C(=O)NCCN3CCCCC3)cc(-c3ccccn3)nc12	7	-15	u	u	0%
CCc1cc(=O)oc2c3c(cc(OCC(=O)NCc4ccco4)c12)OC(C)(C)CC3	33*	34*	u	32%	-5%
Cc1ccc(C(=O)N2CCN(c3ncccn3)CC2)cc1S(=O)(=O)N1CCCCC1	5	-12	-1%	-29%	-1%
c1ccc(-c2nc(NCc3cccnc3)c3ccccc3n2)cc1	-2	-2	u	u	6%
Cc1ccc(-n2ncc3c(SCC(=O)Nc4cc(C)on4)ncnc32)c(C)c1	-6	29	u	4%	1%
Nc1ccccc1C(=O)OCC(=O)c1ccc2c(c1)OCCO2	31*	74*	177%	168%	14µM*
N#Cc1ccsc1NC(=O)C1CCN(C(=O)c2ccc(Cl)cc2)CC1	x	x	-14%	-7%	x
O=C(Cc1cccs1)NCc1cccc(Br)c1	29*	66*	107%	36%	2%
Cc1nn(CC(=O)NCCc2cccs2)c(=O)c2nn(-c3ccccc3)c(C)c12	22*	19*	u	-8%	0%
CC/C=C(\NC(C)=O)c1ccccc1	x	x	-9%	16%	x
CCCOc1cc(N)ccc1C(=O)OCCN(CC)CC	x	x	0.72µM*!	15%	x
O=C(NCC1CCCO1)C1CC(c2ccccc2Cl)=NO1 (stereo not drawn)	1	65	x	16%	2%
O=C1NC(c2cccs2)Nc2sc3c(c21)CCCC3 (stereo not drawn)	38*	87*	x	60%	-4%
COc1cc(NC(=S)N2CCN(S(=O)(=O)c3ccc(F)cc3)CC2)cc(OC)c1	1	15	-27%	2.3µM*	8%
O=C(O)c1ccc(/C=N/N2CCN(C3c4ccccc4-c4ccccc43)CC2)cc1	-2	1	-11%	u	22µM*
Cn1nnnc1Sc1ncnc2scc(-c3ccc([N+](=O)[O-])cc3)c12	x	x	3.7µM*	13µM*	x
O=C(Nc1ccncc1)c1cc(S(=O)(=O)N2CCOCC2)ccc1Cl	x	x	3%	u	x
C/C(NC(=O)c1ccccc1)=C1/C(=O)CC2C1C2(C)C (stereo not drawn)	43*	119*	66%	44%	-2%
Cc1cc(C)c(OCC(=O)N2CC=C(c3ccccc3)CC2)c(C)c1	7	14	1%	-6%	-8%
CCNC(=S)NC1CC2CCC(C1)N2Cc1ccccc1 (stereo not drawn)	-2	-17	u	6%	-4%
CCCCCOC(=O)C1[C@H]2C(=O)N(Cc3cccs3)C[C@]23C=C[C@H]1O3 (stereo partly drawn)	-2	-16	u	x	12%
